According to ChEMBL document CHEMBL1961873, “Compounds: GSK PKIS; Assays: Nanosyn kinase panel” (2012):

Assays:
[1] = target: Sphingosine kinase 1 (Homo sapiens) (UniProt Q9NYA1); conditions: at 1 µM;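 further: mean SPHK1 inhibition value reported from the GSK PKIS kinase panel screen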
[2] = target: T1, Sphingosine kinase 2 (Homo sapiens) (UniProt Q9NRA0); conditions: at 0.1 µM
T1 sequence (whole entry): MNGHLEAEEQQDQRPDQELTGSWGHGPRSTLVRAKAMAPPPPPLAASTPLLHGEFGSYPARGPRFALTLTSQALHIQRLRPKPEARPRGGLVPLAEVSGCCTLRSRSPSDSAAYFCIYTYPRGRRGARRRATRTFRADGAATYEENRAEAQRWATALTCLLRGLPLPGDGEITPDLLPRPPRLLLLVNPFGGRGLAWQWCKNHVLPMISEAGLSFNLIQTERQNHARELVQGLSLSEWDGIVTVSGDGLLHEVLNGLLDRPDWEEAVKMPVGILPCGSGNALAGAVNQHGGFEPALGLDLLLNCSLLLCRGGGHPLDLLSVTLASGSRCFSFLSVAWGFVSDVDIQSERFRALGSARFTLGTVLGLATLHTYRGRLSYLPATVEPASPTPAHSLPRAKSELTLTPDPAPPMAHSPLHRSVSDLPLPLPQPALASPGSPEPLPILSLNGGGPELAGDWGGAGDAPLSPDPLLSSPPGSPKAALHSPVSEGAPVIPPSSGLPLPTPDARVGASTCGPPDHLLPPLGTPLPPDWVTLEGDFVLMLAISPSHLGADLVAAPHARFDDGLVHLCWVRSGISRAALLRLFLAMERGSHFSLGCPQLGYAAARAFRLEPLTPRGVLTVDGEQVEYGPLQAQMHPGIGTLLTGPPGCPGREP

[3] = target: T1, Sphingosine kinase 2 (Homo sapiens); conditions: at 1 µM
[4] = target: Casein kinase II subunit alpha (Homo sapiens) (UniProt P68400); conditions: at 0.1 µM
Chain of Casein kinase II subunit alpha (Homo sapiens) (P68400 whole entry, looked up): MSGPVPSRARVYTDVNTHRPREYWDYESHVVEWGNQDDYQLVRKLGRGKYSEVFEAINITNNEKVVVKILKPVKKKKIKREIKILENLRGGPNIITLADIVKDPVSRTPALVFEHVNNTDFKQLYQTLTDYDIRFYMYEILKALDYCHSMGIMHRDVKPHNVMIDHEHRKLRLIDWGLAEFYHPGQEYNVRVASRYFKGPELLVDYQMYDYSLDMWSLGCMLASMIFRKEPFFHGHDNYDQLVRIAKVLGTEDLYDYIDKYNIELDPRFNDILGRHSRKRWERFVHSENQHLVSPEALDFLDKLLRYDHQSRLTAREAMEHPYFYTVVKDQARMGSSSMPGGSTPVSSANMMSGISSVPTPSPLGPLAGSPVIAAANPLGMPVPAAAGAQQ

[5] = target: Casein kinase II subunit alpha (Homo sapiens) (UniProt P68400); conditions: at 1 µM
[6] = target: T2, Inhibitor of nuclear factor kappa-B kinase subunit alpha (Homo sapiens) (UniProt O15111); conditions: at 0.1 µM
T2 sequence (whole entry): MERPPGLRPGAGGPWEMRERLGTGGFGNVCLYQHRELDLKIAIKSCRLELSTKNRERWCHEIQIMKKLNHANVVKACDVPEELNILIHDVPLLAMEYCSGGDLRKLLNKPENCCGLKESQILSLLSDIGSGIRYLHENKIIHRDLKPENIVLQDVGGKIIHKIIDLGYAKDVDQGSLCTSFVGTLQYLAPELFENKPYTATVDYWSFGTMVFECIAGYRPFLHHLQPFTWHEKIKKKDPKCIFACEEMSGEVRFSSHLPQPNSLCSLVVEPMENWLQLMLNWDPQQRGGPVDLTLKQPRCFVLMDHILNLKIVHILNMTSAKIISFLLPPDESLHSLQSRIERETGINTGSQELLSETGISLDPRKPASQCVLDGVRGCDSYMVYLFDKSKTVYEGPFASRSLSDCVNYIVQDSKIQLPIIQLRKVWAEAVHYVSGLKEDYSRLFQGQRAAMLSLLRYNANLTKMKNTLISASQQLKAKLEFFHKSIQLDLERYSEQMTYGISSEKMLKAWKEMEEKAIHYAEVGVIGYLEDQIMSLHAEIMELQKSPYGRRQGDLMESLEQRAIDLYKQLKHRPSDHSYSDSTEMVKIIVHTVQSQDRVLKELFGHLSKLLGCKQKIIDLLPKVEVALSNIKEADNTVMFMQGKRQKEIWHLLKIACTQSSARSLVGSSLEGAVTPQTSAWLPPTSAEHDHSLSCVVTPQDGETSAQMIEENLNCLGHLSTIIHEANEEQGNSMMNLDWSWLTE

[7] = target: T2, Inhibitor of nuclear factor kappa-B kinase subunit alpha (Homo sapiens); conditions: at 1 µM
[8] = target: T3, Inhibitor of nuclear factor kappa-B kinase subunit beta (Homo sapiens) (UniProt O14920); conditions: at 0.1 µM
T3 sequence (whole entry): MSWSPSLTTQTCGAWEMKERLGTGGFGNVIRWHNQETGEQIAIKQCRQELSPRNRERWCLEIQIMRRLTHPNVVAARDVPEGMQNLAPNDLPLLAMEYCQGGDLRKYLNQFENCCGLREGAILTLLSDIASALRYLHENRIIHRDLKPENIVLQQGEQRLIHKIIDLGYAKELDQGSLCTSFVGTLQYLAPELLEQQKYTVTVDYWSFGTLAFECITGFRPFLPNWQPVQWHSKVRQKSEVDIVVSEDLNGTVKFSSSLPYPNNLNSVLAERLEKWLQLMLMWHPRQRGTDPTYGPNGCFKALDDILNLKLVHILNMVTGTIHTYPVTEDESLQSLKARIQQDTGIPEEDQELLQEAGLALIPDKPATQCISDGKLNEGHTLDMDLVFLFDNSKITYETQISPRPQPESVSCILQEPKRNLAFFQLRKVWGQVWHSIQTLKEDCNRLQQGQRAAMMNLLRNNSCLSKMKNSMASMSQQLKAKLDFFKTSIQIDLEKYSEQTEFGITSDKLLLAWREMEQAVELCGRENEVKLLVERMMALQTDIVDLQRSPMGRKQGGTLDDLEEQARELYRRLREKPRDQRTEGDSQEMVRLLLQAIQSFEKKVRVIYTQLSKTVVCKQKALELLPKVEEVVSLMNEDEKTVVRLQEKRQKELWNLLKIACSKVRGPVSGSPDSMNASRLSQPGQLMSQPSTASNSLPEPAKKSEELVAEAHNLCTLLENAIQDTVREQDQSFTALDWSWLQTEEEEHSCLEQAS

[9] = target: T3, Inhibitor of nuclear factor kappa-B kinase subunit beta (Homo sapiens); conditions: at 1 µM
[10] = target: T4, Inhibitor of nuclear factor kappa-B kinase subunit epsilon (Homo sapiens) (UniProt Q14164); conditions: at 0.1 µM
T4 sequence (whole entry): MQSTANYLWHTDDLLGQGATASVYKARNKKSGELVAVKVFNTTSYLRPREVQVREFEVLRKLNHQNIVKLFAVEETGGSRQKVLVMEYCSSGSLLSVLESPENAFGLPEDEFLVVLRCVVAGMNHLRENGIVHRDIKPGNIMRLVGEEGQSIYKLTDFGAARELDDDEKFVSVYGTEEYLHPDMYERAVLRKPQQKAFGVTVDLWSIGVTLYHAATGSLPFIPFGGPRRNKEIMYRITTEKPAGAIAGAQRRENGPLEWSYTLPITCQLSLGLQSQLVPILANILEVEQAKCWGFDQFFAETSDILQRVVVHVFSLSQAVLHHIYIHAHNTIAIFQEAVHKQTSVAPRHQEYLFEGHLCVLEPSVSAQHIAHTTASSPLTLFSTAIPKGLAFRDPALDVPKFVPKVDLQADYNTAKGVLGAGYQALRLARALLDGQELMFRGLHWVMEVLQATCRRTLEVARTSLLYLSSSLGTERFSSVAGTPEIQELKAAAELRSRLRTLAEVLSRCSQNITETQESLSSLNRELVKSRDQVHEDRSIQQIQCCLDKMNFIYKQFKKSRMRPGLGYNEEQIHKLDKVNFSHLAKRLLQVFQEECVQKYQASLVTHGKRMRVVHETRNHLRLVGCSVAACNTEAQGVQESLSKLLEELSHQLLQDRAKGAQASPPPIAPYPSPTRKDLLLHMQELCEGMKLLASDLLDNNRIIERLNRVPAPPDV

[11] = target: T4, Inhibitor of nuclear factor kappa-B kinase subunit epsilon (Homo sapiens); conditions: at 1 µM
[12] = target: T5, Serine/threonine-protein kinase Nek1 (Homo sapiens) (UniProt Q96PY6); conditions: at 0.1 µM
T5 sequence (whole entry): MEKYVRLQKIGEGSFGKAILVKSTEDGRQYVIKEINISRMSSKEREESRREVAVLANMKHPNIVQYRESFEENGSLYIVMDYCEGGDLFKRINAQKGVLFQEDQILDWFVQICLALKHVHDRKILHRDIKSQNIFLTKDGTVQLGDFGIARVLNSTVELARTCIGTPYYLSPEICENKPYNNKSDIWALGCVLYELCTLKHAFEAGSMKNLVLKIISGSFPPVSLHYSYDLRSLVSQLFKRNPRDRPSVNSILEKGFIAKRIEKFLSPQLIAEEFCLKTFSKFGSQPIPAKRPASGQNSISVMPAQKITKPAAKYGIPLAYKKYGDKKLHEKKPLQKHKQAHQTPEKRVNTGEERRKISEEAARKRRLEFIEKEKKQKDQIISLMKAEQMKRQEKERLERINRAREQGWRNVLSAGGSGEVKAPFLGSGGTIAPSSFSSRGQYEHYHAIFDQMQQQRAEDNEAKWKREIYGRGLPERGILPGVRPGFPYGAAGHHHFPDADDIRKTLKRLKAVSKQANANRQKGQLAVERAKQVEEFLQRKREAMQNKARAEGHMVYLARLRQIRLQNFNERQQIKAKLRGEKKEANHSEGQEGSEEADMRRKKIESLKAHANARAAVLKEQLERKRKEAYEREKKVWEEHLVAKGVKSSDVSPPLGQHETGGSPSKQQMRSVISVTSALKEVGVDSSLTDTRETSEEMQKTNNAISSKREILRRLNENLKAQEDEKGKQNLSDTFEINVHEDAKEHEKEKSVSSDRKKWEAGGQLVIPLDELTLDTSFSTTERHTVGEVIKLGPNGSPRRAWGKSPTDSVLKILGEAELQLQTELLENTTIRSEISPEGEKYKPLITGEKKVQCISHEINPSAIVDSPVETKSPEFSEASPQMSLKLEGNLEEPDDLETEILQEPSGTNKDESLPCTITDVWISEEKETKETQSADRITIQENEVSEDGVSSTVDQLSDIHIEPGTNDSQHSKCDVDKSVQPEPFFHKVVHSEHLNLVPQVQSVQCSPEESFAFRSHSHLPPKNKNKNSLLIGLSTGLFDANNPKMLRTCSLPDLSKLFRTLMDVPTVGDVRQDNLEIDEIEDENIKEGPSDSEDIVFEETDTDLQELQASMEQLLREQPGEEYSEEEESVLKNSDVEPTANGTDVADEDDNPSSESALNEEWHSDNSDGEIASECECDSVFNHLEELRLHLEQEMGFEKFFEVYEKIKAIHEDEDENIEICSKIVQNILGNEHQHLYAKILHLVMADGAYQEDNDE

[13] = target: T5, Serine/threonine-protein kinase Nek1 (Homo sapiens); conditions: at 1 µM
[14] = target: T6, Serine/threonine-protein kinase Nek2 (Homo sapiens) (UniProt P51955); conditions: at 0.1 µM
T6 sequence (whole entry): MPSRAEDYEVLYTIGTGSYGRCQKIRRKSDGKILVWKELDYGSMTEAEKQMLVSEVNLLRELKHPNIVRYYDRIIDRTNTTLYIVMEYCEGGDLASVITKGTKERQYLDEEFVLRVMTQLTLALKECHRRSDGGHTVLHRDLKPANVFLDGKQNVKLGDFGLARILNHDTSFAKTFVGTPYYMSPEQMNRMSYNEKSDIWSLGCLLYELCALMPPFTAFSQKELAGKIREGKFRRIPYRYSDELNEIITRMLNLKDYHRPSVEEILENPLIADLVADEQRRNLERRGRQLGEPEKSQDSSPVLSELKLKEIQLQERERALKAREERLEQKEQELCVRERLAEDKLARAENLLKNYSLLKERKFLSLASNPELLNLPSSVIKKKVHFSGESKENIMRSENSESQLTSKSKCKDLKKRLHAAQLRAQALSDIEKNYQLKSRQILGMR

[15] = target: T6, Serine/threonine-protein kinase Nek2 (Homo sapiens); conditions: at 1 µM
[16] = target: Serine/threonine-protein kinase Nek6 (Homo sapiens) (UniProt Q9HC98); conditions: at 0.1 µM
Chain of Serine/threonine-protein kinase Nek6 (Homo sapiens) (Q9HC98 whole entry): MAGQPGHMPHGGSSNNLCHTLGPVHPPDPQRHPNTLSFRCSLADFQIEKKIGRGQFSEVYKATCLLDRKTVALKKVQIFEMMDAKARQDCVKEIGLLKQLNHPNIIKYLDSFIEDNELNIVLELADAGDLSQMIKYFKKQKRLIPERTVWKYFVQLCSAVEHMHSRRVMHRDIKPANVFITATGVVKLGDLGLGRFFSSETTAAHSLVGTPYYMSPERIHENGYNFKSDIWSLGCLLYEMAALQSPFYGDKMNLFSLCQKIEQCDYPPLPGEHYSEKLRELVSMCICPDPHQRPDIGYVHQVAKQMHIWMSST

[17] = target: Serine/threonine-protein kinase Nek6 (Homo sapiens) (UniProt Q9HC98); conditions: at 1 µM
[18] = target: Serine/threonine-protein kinase Nek7 (Homo sapiens) (UniProt Q8TDX7); conditions: at 0.1 µM
Chain of Serine/threonine-protein kinase Nek7 (Homo sapiens) (Q8TDX7 whole entry, looked up): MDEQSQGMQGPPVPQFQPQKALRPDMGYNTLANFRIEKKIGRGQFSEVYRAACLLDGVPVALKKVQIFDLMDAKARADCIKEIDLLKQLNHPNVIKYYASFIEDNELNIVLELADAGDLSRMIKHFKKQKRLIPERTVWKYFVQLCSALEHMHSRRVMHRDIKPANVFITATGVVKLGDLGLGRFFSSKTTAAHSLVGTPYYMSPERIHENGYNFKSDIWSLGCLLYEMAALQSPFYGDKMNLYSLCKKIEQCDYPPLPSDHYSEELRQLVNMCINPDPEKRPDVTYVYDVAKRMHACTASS

[19] = target: Serine/threonine-protein kinase Nek7 (Homo sapiens) (UniProt Q8TDX7); conditions: at 1 µM
[20] = target: T7, Serine/threonine-protein kinase Nek9 (Homo sapiens) (UniProt Q8TD19); conditions: at 0.1 µM;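 further: reported value is the mean percent inhibition of NEK9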
T7 sequence (whole entry): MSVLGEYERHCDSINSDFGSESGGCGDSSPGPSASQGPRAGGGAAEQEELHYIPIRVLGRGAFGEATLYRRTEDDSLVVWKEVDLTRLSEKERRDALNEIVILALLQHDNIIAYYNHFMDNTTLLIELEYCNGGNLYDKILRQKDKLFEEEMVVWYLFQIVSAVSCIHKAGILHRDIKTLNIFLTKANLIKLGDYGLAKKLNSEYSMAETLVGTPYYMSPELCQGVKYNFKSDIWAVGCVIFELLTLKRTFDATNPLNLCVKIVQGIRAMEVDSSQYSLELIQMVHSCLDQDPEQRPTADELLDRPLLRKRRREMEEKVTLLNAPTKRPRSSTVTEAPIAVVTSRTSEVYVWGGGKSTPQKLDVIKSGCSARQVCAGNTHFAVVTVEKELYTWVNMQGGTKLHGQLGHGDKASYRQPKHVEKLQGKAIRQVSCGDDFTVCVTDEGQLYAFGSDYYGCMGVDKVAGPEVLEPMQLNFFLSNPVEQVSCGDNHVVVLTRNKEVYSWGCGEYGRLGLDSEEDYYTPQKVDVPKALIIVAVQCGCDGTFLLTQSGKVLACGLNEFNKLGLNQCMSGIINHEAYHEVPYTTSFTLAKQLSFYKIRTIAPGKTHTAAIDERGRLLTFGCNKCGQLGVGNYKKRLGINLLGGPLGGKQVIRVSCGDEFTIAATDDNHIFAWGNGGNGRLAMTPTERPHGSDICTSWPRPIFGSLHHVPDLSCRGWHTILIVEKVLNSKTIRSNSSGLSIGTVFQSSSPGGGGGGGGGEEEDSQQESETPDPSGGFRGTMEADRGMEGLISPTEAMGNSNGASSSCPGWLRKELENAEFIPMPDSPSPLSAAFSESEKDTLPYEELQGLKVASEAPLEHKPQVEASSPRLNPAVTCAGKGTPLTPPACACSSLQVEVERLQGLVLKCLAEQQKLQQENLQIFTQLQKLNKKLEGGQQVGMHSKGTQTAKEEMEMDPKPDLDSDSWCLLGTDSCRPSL

Chain of Sphingosine kinase 1 (Homo sapiens) (Q9NYA1 whole entry): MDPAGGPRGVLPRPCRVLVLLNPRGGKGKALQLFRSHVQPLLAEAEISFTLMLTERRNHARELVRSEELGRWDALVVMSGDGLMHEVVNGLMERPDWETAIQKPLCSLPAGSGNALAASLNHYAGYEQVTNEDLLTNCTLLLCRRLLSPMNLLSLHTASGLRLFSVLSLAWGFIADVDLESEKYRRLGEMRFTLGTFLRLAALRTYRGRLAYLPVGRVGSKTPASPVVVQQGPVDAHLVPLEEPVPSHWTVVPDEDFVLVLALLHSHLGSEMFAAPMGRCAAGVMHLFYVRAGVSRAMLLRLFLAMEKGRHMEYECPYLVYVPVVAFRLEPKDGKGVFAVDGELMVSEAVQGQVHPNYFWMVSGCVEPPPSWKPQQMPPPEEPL

Structure (SMILES)	inhibition [1] [%]	inhibition [2] [%]	inhibition [3] [%]	inhibition [4] [%]	inhibition [5] [%]	inhibition [6] [%]	inhibition [7] [%]	inhibition [8] [%]	inhibition [9] [%]	inhibition [10] [%]	inhibition [11] [%]	inhibition [12] [%]	inhibition [13] [%]	inhibition [14] [%]	inhibition [15] [%]	inhibition [16] [%]	inhibition [17] [%]	inhibition [18] [%]	inhibition [19] [%]	inhibition [20] [%]
Cc1cc(O)cc(C)c1/C=C/c1cncc(C(=O)N(C)C)c1	-0.49	-0.12	0.05	4.25	5.95	5.21	9.29	6.05	2.23	2.77	2.2	2.11	5.18	2.6	3.87	2.43	0.38	3.87	4.65	11.4
NS(=O)(=O)c1ccc(Nc2cc(-c3cccc(O)c3)n[nH]2)cc1	-2.64	0.05	-0.8	2.68	3.26	2.32	2.31	4.33	5.24	6.1	6.34	3.72	3.43	6.7	7.9	1.66	-3.5	6.05	4.88	4.44
